# Source: PubChem BioAssay (NCATS)
# Results filed as inconclusive are left out. Unmarked numbers belong to inactive results. The source made the active and inactive calls. The call rests on the fitted dose curve; in most records, active means well fitted inhibition curve with a large enough effect; inconclusive means small, poorly fitted or top-dose-only effect; inactive means no such curve, though single readings can be large or run the other way.
# Assay: qHTS to identify inhibitors of the type 1 interferon - major histocompatibility complex class I in skeletal muscle: primary screen against the NCATS Mechanism Interrogation Plate v5.0 (MIPE) Libary (AID 1347411); further: nearly all actives have a fitted effect of over 65% in size;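 on activity change, negative = inhibition: plate controls were vehicle for no effect and reference inhibitor for full effect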
# Conditions: iHSKM cells + IFN-b, HiBiT-tagged MHC-I luminescence, 24 h; series mostly up to 45.8 µM; activity change, negative = inhibition: at the top concentration
# How it was run: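 Seed engineered human myoblasts (HLA-B HiBit) in medium without dexamethasone containing 4 ng/ml IFN-beta; after 1 hr add compound titrations (top 46 uM final). Incubate 24 hrs at 37 C, lyse 10 min with HiBiT reagent, read luminescence.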
# Potency means the concentration at half of the fitted maximal effect.
SMILES,"activity change, negative = inhibition [%]",Potency
COc1nc(-c2ccc3c(c2)OCO3)n(-c2ccc(NC(=O)CSc3ccccc3)cc2)n1,-28.1,–
COc1cc2c(cc1OC)CN(CCc1ccc(NC(=O)c3cccc4c(=O)c5cccc(OC)c5[nH]c34)cc1)CC2,-10,–
CCOc1ccn(-c2ccc(F)cc2)c(=O)c1C(=O)Nc1ccc(Oc2ccnc(N)c2Cl)c(F)c1,-28,–
NC(=O)c1ccc(I)c([N+](=O)[O-])c1,-16.8,–
CCCn1c(=O)c2[nH]c(C34CC5CC3C[C@@H](C5)C4)nc2n(CCC)c1=O,6.42,–
Fc1ccc(Cl)cc1-c1nc(Nc2ccncc2)c2nccnc2n1,-14.4,–
CC(C)(C)OC(=O)CN(Cc1ccc(Cl)cc1)Cc1ccc([N+](=O)[O-])s1,-14.8,–
Cc1cc(Nc2nc(N[C@@H](C)c3ncc(F)cn3)ncc2Cl)n[nH]1,–,1.04 µM (active)
CN(C)C(=O)c1ccc(S(=O)(=O)c2ccc(NC(=O)[C@@](C)(O)C(F)(F)F)c(Cl)c2)cc1,-16.5,–
Cc1cnc(Nc2ccc(OCCN3CCCC3)cc2)nc1Nc1cccc(S(=O)(=O)NC(C)(C)C)c1,–,5.23 µM (active)
COc1ccc(-c2c(-c3ccc(O)cc3O)n[nH]c2C)cc1,-41.5,–
CC[C@@H](C)[C@H](NC(=O)[C@H](CC1CCCCC1)NC(=O)c1ccno1)C(=O)N1CCC2(CCc3ccccc32)CC1,-40.1,–
Cc1c(CCOc2ccc(C(=O)O)cc2)c2cc(Cl)ccc2n1C(c1ccccc1)c1ccccc1,-5.77,–
N#CC[C@H](C1CCCC1)n1cc(-c2ncnc3[nH]ccc23)cn1,-70.1,–
C[C@]1(c2nc3c(C(N)=O)cccc3[nH]2)CCCN1,-15.1,–
c1ccc(-c2nn3c(c2-c2ccnc4cc(OCCN5CCOCC5)ccc24)CCC3)nc1,-2.51,–
C[C@@H]1CN(Cc2ccc(F)cc2)[C@@H](C)CN1C(=O)c1cc2c(C(=O)C(=O)N(C)C)cn(C)c2cc1Cl,-2.92,–

SMILES,"activity change, negative = inhibition [%]",Potency
CNC(=O)c1ccc(C)c(-n2c(C)cc(OCc3ccc(F)cc3F)c(Br)c2=O)c1,-43.2,–
CN[C@@H](C)C(=O)N[C@H]1CCCC[C@H]2CC[C@@H](C(=O)N[C@@H](c3ccccc3)c3cn(CCCCc4ccc(CCCCn5cc([C@@H](NC(=O)[C@@H]6CC[C@@H]7CCCC[C@H](NC(=O)[C@H](C)NC)C(=O)N76)c6ccccc6)nn5)cc4)nn3)N2C1=O,–,3.3 µM (active)
CCC(=O)N[C@H]1CC[C@H](C(=O)N(C)c2ccc(-c3nc4ccccc4o3)cc2)C1,-26.2,–
CCN(c1ccccc1)c1cc(NC)[n+](C)c(C)n1,-11.6,–
Cc1n[nH]c(C)c1Cc1sc2c(c1C(=O)N1C[C@H](O)CO1)c(=O)n(C)c(=O)n2CC(C)C,1.35,–
CC(C)(N)C(=O)N[C@H](COCc1ccccc1)C(=O)N1CCC2(CC1)CN(S(C)(=O)=O)c1ccccc12,31.4,–
CCCCCCCc1ccc(CCc2cccc(O)c2C(=O)O)cc1,-17,–
NC(=O)c1ccc(-c2nc(-c3ccc4c(c3)OCO4)c(-c3ccccn3)[nH]2)cc1,-3.37,–
COc1ccc(COc2cc3oc(=O)c4cc(C(C)O)ccc4c3cc2OC)cc1 (stereo not drawn),-16.9,–
CC(C)OC(=O)C1=CN(C(=O)c2ccc(F)c(F)c2)CC(C)(C)c2c1[nH]c1ccccc21,18.3,–
O=C(O)[C@@H](c1ccc(OCc2ccc3ccccc3n2)cc1)C1CCCC1,31,–
CN(C)c1ccc(C2Nc3ccc4ccccc4c3C3=C2C(=O)CC(C)(C)C3)cc1Br (stereo not drawn),6.38,–
COc1c(Cl)cc2c([nH]c3cnccc32)c1NC(=O)c1cccnc1C,–,26.2 µM (active)
Nc1cccc(S(=O)(=O)N2CCCN(S(=O)(=O)c3ccc4c(c3)OCCO4)CC2)c1,6.36,–
Cn1cc(-c2ccc3nnc(C(F)(F)c4ccc5ncccc5c4)n3n2)cn1,-0.804,–
COc1ccc(CC2=NN3C([C@@H](CCc4ccccc4)[C@@H](C)O)=NC(C)C3C(=O)N2)cc1OC (stereo partly drawn),-0.76,–
